GLP1R inv ag: GLP-1 receptor (human) inverse agonism | Potency, µM (top dose mostly 38.3 µM), for the others: at the highest dose activity change, negative = inhibition, usual class: inhibitors | AID 624417 | actives 1.6% (n = 410,000) | HEK293 GLP-1R CRE-luciferase, luminescence, 24 h; GLP-1R form is constitutively active | P43220; also: potency is read from the fitted curve at half-maximal effect; % is scaled to controls: 0 for no effect and ±100 for the full control effect; nearly all actives have a fitted effect of over 55% in size
Target sequence (P43220 whole entry, looked up): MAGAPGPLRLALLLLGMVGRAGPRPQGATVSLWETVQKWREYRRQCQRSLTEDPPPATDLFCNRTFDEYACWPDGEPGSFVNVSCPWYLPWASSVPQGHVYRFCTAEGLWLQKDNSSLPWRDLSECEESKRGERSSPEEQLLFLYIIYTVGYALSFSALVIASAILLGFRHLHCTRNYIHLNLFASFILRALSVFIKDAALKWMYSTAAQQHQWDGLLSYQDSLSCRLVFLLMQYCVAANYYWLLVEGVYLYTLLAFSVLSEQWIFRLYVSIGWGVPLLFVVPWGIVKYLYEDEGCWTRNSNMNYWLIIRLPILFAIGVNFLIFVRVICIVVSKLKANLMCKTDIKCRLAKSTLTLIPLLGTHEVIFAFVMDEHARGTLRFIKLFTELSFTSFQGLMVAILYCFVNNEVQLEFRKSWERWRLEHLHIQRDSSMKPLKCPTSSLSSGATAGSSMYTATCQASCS
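qHTS in 1536-well format: reporter HEK293 cells expressing constitutive GLP-1R activity in DMEM + 10% Nu serum, 24 hr with compounds at 37 deg C, luminescence read after 12 min with detection reagent.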
IDH1 R132H inh: inhibitors of human mutant IDH1 R132H | O75874 | IDH1-R132H enzyme, NADPH consumption, diaphorase/resazurin fluorescence | Potency, µM (doses to about 76.6 µM), for the others: top-dose activity change, negative = inhibition, hits mostly inhibitors | actives 0.093% (n = 390,000); also: potency is read from the fitted curve at half-maximal effect; % is scaled to controls: 0 for no effect and ±100 for the full control effect; nearly all actives have a fitted effect of over 65% in size
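IDH1-R132H (0.5 ug/mL dispensed) in pH 7.5 Tris buffer was preincubated 30 min with compound, then given a substrate mix of 0.016 mM NADPH and 2 mM alpha-KG for 80 min at room temperature; remaining NADPH was read by diaphorase/resazurin fluorescence.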
GLP1R cytotox: cytotoxicity in counter-screen for GLP-1R inverse agonists; AID 624418; actives 0.13% (n = 410,000); Potency, µM (top dose mostly 38.3 µM), for the others: at the highest dose activity change, negative = inhibition, actives largely listed as inhibitors; HEK293 cAMP-luciferase reporter cells, luminescence, 24 h;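 also: loss of luciferase light is scored as toxicity; potency is read from the fitted curve at half-maximal effect; % is scaled to controls: 0 for no effect and ±100 for the full control effect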
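To flag toxic compounds, the library was rerun on cells for 24 hr at 37 deg C and 5% CO2. Viability-linked luminescence was captured 12 min after adding luciferase detection reagent.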
LDHA inh: inhibitors of human lactate dehydrogenase A | purified LDHA, NADH/diaphorase-resazurin fluorescence; stronger effect = lower value | actives 0.15% (n = 480,000) | AID 1347041 | activity change, % (values are at about 110 or 230 µM) | P00338; in the data active = activity change below about -30%; inconclusive = mostly about -25% to -30%;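 also: plate controls were DMSO wells for no effect and wells without enzyme for full effect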
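LDH5 2 nM; NADH 0.06 mM, pyruvate 0.2 mM; 200 mM Tris pH 7.4, EDTA, Tween-20; 5 min RT. Detection: diaphorase 0.133 mg/mL + resazurin 37 µM, fluorescence ex540/em590 at 0 and 20 min; normalized to enzyme-free and DMSO wells.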
PTHR1 ag: PTHR1 (human) receptor agonism; Potency, µM (doses to about 115 µM), for the others: at the top dose activation, hits mostly activators; AID 743266; Q03431; actives 0.075% (n = 410,000); HEK293 GP2 PTHR1 cells, GloSensor cAMP luminescence, 1 h; also: potency is read from the fitted curve at half-maximal effect; nearly all actives have a fitted effect of over 55% in size
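HEK-293-derived GP2 cells expressing PTHR1 and a GloSensor cAMP reporter, 3,000/well, plated overnight, given luciferin plus IBMX (each 0.5 mM as added) for 1 h at 37 °C, then compound for 1 h at 37 °C. Luminescence was read after 15 min at room temperature.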
GLP-1R agonist: agonists of human GLP-1 receptor; P43220; HEK293 GLP-1R CRE-luciferase, luminescence, 4-6 h; cells express a hypersensitive GLP-1R form; Potency, µM (series often up to 45.6 µM), for the others: top-dose activation, usual class: activators; actives 0.007% (n = 380,000); AID 624172; also: potency is read from the fitted curve at half-maximal effect; % of control where 0% means no effect
* hit, by the source's call; i = inactive; ? = inconclusive; · = not tested or not shown; ! = not active in a repeat; [ ] = another dose, or the depositor's remark. Shown are actives, neighbours in structure and some others; about 1.7% of the full set was active somewhere. Unless noted, calls follow the shape of the dose curve; as a rule, active = well fitted curve in the direction sought with a large enough effect; inconclusive = small, poorly fitted or top-dose-only effect, or another doubt; inactive = no such curve, though single readings can be large; an effect the other way counts as inactive or inconclusive.

SMILES	GLP1R inv ag	IDH1 R132H inh	GLP1R cytotox	LDHA inh	PTHR1 ag	GLP-1R agonist
Cc1ccc(C(C)NC(=O)Cc2c[nH]c3ccccc23)o1 (stereo unspecified)	·	·	·	5.9	·	·
N#Cc1c(-c2ccccc2)cc(-c2ccccc2)nc1SCC(=O)NCC(=O)O	101.2%	-1.4%	6.2%	-102.2*	i	11.8%
Cc1ccc(NC(=O)Cc2csc(NC(=O)c3ccoc3C)n2)cc1C	·	·	·	7.3	·	·
Cc1c(N=C/C=C2\N(C)c3ccccc3C2(C)C)c(=O)n(-c2ccccc2)n1C	?	-1.4%	2.24µM*	-13.9	-11.8%[57.5 µM]	0.8%
NC(=O)C1CCCCc2c1[nH]c1ccc(Cl)cc21 (stereo unspecified)	12.6µM*	1.4%	-2.4%	-0.5	-8.6%	2.0%
COc1ccc(NC(=O)N(C)[C@H]2C[C@H]3c4[nH]c5ccc(-c6ccc(OC)cc6)cc5c4CCN3C[C@H]2[C@H](C)O)cc1	7.08µM*	1.7%	?	-10.2	10.2%	-3.1%
O=c1c2ccccc2cnn1Cc1ccc(Cl)c(Cl)c1	10µM*	9.7%	12.1%	-0.5	-90.2%	34.4%
C[C@@H]1CN([C@H](C)CO)C(=O)Cc2cc(NC(=O)CCC(F)(F)F)ccc2O[C@@H]1CN(C)C(=O)Nc1ccccc1	10.0%	11.8%	-2.4%	0.0	-21.5%	-0.5%
COc1ccc(OC)c(NC(=O)CN(c2ccc(C)cc2)S(=O)(=O)c2c(C)noc2C)c1	10µM*	5.2%	-23.0%	-2.7	i	4.3%
COCCCn1c(SCC(=O)OC2CCCCC2)nnc1-c1ccco1	0.0%	2.0%	4.2%	-12.0	i	16.3%
O=C(Oc1c(Br)cc(C(=S)N2CCOCC2)cc1Br)c1ccc(Cl)cc1	10µM*	1.9%	?	-9.7	-6.7%[57.5 µM]	-7.7%
Cc1c(CC(=O)O)c(=O)oc2cc(OCc3ccc4ccccc4c3)ccc12	·	·	·	-12.8	·	·
CCn1cc(C(=O)NCCCN2CCCC(C)C2)c(=O)c2cc(S(=O)(=O)N3CCc4ccccc4C3)ccc21 (stereo unspecified)	10µM*	6.9%	-26.5%	2.3	-3.4%	11.2%
CCOc1ccc(NC(=O)CNc2cccc(S(=O)(=O)N3CCCCCC3)c2)cc1OCC	10µM*	-4.0%	-21.2%	-0.7	-31.2%	2.8%
CN1c2ccccc2C(O)=C(C(=S)Nc2ccccc2)S1(=O)=O	-14.3%	12.6%	0.0%	3.7	-19.3%[57.5 µM]	-5.0%
O=C(CSc1cccc2cccc(Cl)c12)OCc1cc(Cl)c2c(c1)OCCCO2	·	·	·	6.1	·	·
CC(Sc1nc(CN2CCOCC2)nc2ccccc12)C(=O)Nc1ccc(F)cc1F (stereo unspecified)	·	·	·	-33.2*	·	·
CCOC(=O)c1sc(NC(=S)NC(=O)c2ccccc2)c(C(=O)OCC)c1C	5.0%	0.9%	-4.5%	-3.4	i	-8.5%
Fc1cccc(/C=N/NC(=S)Nc2ccccc2Cl)c1	?	1.9%	2.82µM*	-0.9	-4.5%	-6.6%
CCOc1ccc(CNC(=O)C2CCN(Cc3cc4ccccc4n3Cc3ccccc3C)CC2)cc1	7.08µM*	2.4%	5.5%	-4.5	-36.2%	·
CCN(CC)c1cc(C)c2cc(NC(=O)/C=C/c3cc(OC)c(OC)c(OC)c3)ccc2n1	11.2µM*	7.8%	?	13.1	i	·
O=C(NC1CCCCC1)c1cc2c(F)cccc2s1	·	·	·	-0.3	·	·
O=C(CN1C(=O)CSc2ccc(S(=O)(=O)N3CCCCC3)cc21)NCc1ccccc1Cl	2.51µM*	2.2%	-18.2%	1.4	i	-4.1%
O=c1c(C=Nc2cccc(C(F)(F)F)c2)c[nH]n1-c1cccc(Cl)n1	77.6%	2.6%	3.9%	-11.3	i	-8.0%
c1cc[n+](CCC[n+]2ccccc2)cc1	4.5%	-1.7%	-2.8%	-31.0*!	i	-3.1%
SMILES	GLP1R inv ag	IDH1 R132H inh	GLP1R cytotox	LDHA inh	PTHR1 ag	GLP-1R agonist
O=C(Cn1nnc(-c2ccc(F)cc2)n1)N1N=C(c2cccs2)CC1c1cccs1 (stereo unspecified)	·	·	·	7.0	·	·
COc1ccc(C2=NOC(Cn3c(=O)c4c(ncn4C)n(C)c3=O)C2)cc1 (stereo unspecified)	·	·	·	7.3	·	·
COc1ccc(C(=O)Nc2cc3c(cc2N2CCCCC2)n(C)c(=O)n3C)cc1OC	117.0%	46.5µM*	-7.5%	-1.2	-1.6%	7.8%
Cc1[nH]c2ccccc2c1C(=O)C(Cl)c1ccccc1 (stereo unspecified)	·	·	·	4.8	·	·
COc1ccc([N+](=O)[O-])cc1NC(=S)NC(NC(=O)Cc1ccc(OC)c(OC)c1)C(Cl)(Cl)Cl (stereo unspecified)	4.47µM*	1.6%	?	0.8	?	-5.0%
CCn1c(SCC(=O)N2CCCc3ccccc32)nc2ccccc2c1=O	?	?	-11.4%	-7.8	-15.6%	12.8%
COc1ccc(N(C(=O)/C=C\C(=O)Nc2ccc(C)cc2)C(C(=O)NCc2ccco2)c2ccc(C)cc2)cc1 (stereo unspecified)	?	-11.3%	-5.1%	2.2	i	·
CCC(=O)NCC(c1cccs1)N1CCOCC1 (stereo unspecified)	-5.1%	-0.2%	0.3%	-1.1	-12.0%[57.5 µM]	-2.1%
Cc1ccc(C(=O)C(C(=O)/C=C/c2ccccc2)=C2SCCCS2)cc1	2µM*	9.0%	?	-3.3	-10.2%[57.5 µM]	-4.9%
COc1cc(-c2nnc(SCC(=O)Oc3ccccc3Cl)o2)cc(OC)c1OC	3.6%	-0.3%	-7.5%	2.7	0.5%	·
CC(C)c1ccccc1NC(=O)/C=C/c1ccc(F)cc1	·	·	·	2.7	·	·
CCNC(=S)N1CCC(C(O)(c2ccccc2)c2ccccc2)CC1	-20.5%	9.4%	-9.1%	-3.8	i	10.5%
COc1ccc(/C=N/NC(=O)c2ccc3ccccc3c2)cc1OS(=O)(=O)c1ccc(NC(C)=O)cc1	-0.6%	5.2%	2.24µM*	-1.3	i	-1.5%
COc1ccc(Cl)cc1-c1cc(C(=O)NCc2cccc(Cl)c2)[nH]n1	3.16µM*	·	-18.8%	-4.1	-13.3%	1.5%
CCOC(=O)C1CCN(C(=O)c2cc3cc(OC)ccc3[nH]2)CC1	·	·	·	10.1	·	·
COc1ccc(CCNC(=O)c2ccc3c(c2)N(Cc2ccc(C)cc2)CCS3)cc1OC	?	0.6%	0.2%	-2.1	-7.9%	5.6%
CCCC(=O)NC(c1ccc2c(c1)OCO2)c1cc(Cl)c2cccnc2c1O (stereo unspecified)	3.98µM*	-3.6%	-30.8%	13.7	-18.2%	-18.2%
COc1cc(SC)ccc1C(=O)Nc1ncc(C)s1	10µM*	6.0%	-14.3%	-4.8	-9.0%	-16.0%
CCc1ccc(N2C(=O)C(Cl)=C(N3CCOCC3)C2=O)cc1	31.2%	0.9%	-2.4%	0.1	i	0.2%
CCn1c(C(=O)NC2CCN(CC(=O)NC3CC3)CC2)cc2ccccc21	·	·	·	-0.5	·	·
Cc1ccc(S(=O)(=O)c2c(C)cc(C)nc2Oc2cccc(C(F)(F)F)c2)cc1	5.01µM*	-1.0%	4.4%	-4.4	-52.1%[57.5 µM]	-10.4%
COc1cc(Br)ccc1C1CC(=O)C(C)C(c2ccc(Br)cc2OC)N1 (stereo unspecified)	10µM*	14.4%	3.3%	-0.7	i	11.4%

From PubChem BioAssay
